Inconclusive results are not listed. The source made the active and inactive calls. Unless noted, the call rests on the fitted dose curve; in most records, active means well fitted curve in the direction sought with a large enough effect in the repeat runs; inconclusive means weak or mixed curves; inactive means no such curve, though single readings can be large; an effect the other way counts as inactive or inconclusive.
How the values were obtained:
[1] = qHTS assay for small molecules that induce genotoxicity in human embryonic kidney cells expressing luciferase-tagged ATAD5 (AID 651632); further: nearly all actives have a fitted effect of over 15% in size
How it was run: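 DMSO vehicle served as the control. HEK293T reporter cells, 16 hr at 37C, then 30 min Amplite at room temperature; ATAD5 induction is measured as luciferase activity.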

[2] = qHTS assay for small molecules that induce genotoxicity in human embryonic kidney cells expressing luciferase-tagged ATAD5 - cell viability (AID 651634; calls by dose curve; further: nearly all actives have a fitted effect of over 25% in size; further: potency means the concentration at half of the fitted maximal effect)
How it was run: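 Here HEK293T cells with the ATAD5 luciferase reporter are incubated with test compounds for 15.5 hr, and cytotoxicity is then gauged by measuring protease activity in live cells using fluorescence.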

[3] = qHTS assay for small molecule disruptors of the mitochondrial membrane potential - cell viability (AID 720634; calls by dose curve;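 further: human HepG2 liver cancer cells; series mostly up to about 83 µM; nearly all actives have a fitted effect of over 20% in size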)
How it was run: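 Viability of HepG2 cells is scored from ATP content by luminescence; cells are exposed to compound for 1 hr at 37 C and 5% CO2, then dosed with m-MPI dye before the CellTiter-Glo reagent.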

[4] = qHTS assay for small molecule disruptors of the mitochondrial membrane potential (AID 720635); further: potency means the concentration at half of the fitted maximal effect
How it was run: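 HepG2 cells exposed to compound 1 hr at 37C, then Mito-MPS dye 30 min. Ratio read of aggregate (540/590 nm) versus monomer (490/535 nm) fluorescence.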

[5] = qHTS assay to test for compound auto fluorescence at 590 nm (red) in HepG2 cells (AID 720674)
How it was run: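 Fluorescence at 590 nm emission following 540 nm excitation was recorded from HepG2 wells one hour after compound transfer, with DMSO-only wells as vehicle and Rose Bengal sodium equivalency as the scale.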

[6] = qHTS assay to test for compound auto fluorescence at 535 nm (green) in HepG2 cells (AID 720675)
[7] = qHTS assay to test for compound auto fluorescence at 535 nm (green) in HEK293 cells (AID 720680)
[8] = qHTS assay to test for compound auto fluorescence at 460 nm (blue) in HEK293 cell free culture (AID 720681)
How it was run: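 Compounds were added to cell-free DMEM with 10% FBS and fluorescence read directly. The blue channel used 405 nm excitation and 460 nm emission, with triamterene as the reference fluorophore.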

[9] = qHTS assay to test for compound auto fluorescence at 535 nm (green) in HEK293 cell free culture (AID 720682)
How it was run: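 Measurement is a direct plate read of green fluorescence (485 nm in, 535 nm out) after compound addition to serum-supplemented DMEM lacking cells, with fluorescein used to express intensities.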

[10] = qHTS assay to test for compound auto fluorescence at 590 nm (red) in HEK293 cell free culture (AID 720683)
How it was run: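 Cell-free wells of DMEM with 10% FBS received compound, and intrinsic fluorescence was read at excitation/emission 540/590 nm. Values expressed as equivalence to Rose Bengal sodium.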

[11] = qHTS assay to test for compound auto fluorescence at 590 nm (red) in HepG2 cell free culture (AID 720684)
How it was run: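 Auto fluorescence equivalency versus Rose Bengal sodium, red channel Ex/Em 540/590 nm; compounds in cell-free MEM/10% FBS; DMSO vehicle control.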

[12] = qHTS assay to test for compound auto fluorescence at 460 nm (blue) in HepG2 cell free culture (AID 720685)
How it was run: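 Cell-free plates of MEM plus 10% FBS received 23 nL compound or DMSO vehicle; blue-channel (405/460 nm) intensity scored against triamterene as reference fluorophore.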

[13] = qHTS assay to test for compound auto fluorescence at 535 nm (green) in HepG2 cell free culture (AID 720686)
[14] = biological target: Glucocorticoid receptor (Homo sapiens) (UniProt P04150); experiment: qHTS assay to identify small molecule agonists of the glucocorticoid receptor (GR) signaling pathway (AID 720691; active means well fitted activation curve with a large enough effect in the signal ratio in the repeat runs, not every such curve was filed as active; the % refers to the signal ratio; further: potency means the concentration at half of the fitted maximal effect)
How it was run: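 Compounds in DMSO, alongside positive controls, were added to GR-bla HeLa reporter cells and incubated 18 h at 37 C; GRE-driven beta-lactamase was detected by fluorescence after 2 h with FRET substrate at room temperature.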

[15] = biological target: Glucocorticoid receptor (Homo sapiens) (UniProt P04150); experiment: qHTS assay to identify small molecule antagonists of the glucocorticoid receptor (GR) signaling pathway (AID 720692; active means well fitted inhibition curve with a large enough effect in the signal ratio in the repeat runs, not every such curve was filed as active; the % refers to the signal ratio)
How it was run: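 In a 1536-well cell format, compounds were added 4 h after seeding GR-bla HeLa cells, together with dexamethasone at 5 nM final; reporter activity was measured by FRET-substrate fluorescence following 18 h at 37 C.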

[16] = qHTS assay for small molecule agonists of the p53 signaling pathway - cell viability (AID 651633; calls by dose curve; further: nearly all actives have a fitted effect of over 30% in size; further: potency means the concentration at half of the fitted maximal effect)
How it was run: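 p53RE-bla cells were treated with compound for 16 hours at 37 C. Cytotoxicity was then measured as CellTiter-Glo luminescence after 30 min at room temperature.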

[17] = qHTS assay to test for compound auto fluorescence at 460 nm (blue) in HEK293 cells (AID 720678)
How it was run: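 After cell attachment (4-5 hr, 37C), compounds were pinned onto HEK293 monolayers in 10% dialyzed FBS medium. The blue channel (405/460 nm) was read following overnight culture. Equivalency was calculated against triamterene.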

[18] = qHTS assay to test for compound auto fluorescence at 460 nm (blue) in HepG2 cells (AID 720687)
How it was run: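 HepG2 cells in MEM with 10% FBS, attached overnight at 37 C, were exposed to compound or DMSO for 1 hr at 37 C, 5% CO2. Blue fluorescence was read at 405/460 nm, with triamterene as reference fluorophore.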

[19] = qHTS assay to test for compound auto fluorescence at 590 nm (red) in HEK293 cells (AID 720679)
How it was run: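 Plates of HEK293 cells (10% dialyzed FBS) are treated with 23 nL compound or DMSO vehicle after a 4-5 hr attachment period, incubated overnight at 37C, and read for red fluorescence at 540/590nm.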
On the % scale 0 is the no-effect control and ±100 the full control effect.

Sequence of Glucocorticoid receptor (Homo sapiens) (P04150 whole entry, looked up): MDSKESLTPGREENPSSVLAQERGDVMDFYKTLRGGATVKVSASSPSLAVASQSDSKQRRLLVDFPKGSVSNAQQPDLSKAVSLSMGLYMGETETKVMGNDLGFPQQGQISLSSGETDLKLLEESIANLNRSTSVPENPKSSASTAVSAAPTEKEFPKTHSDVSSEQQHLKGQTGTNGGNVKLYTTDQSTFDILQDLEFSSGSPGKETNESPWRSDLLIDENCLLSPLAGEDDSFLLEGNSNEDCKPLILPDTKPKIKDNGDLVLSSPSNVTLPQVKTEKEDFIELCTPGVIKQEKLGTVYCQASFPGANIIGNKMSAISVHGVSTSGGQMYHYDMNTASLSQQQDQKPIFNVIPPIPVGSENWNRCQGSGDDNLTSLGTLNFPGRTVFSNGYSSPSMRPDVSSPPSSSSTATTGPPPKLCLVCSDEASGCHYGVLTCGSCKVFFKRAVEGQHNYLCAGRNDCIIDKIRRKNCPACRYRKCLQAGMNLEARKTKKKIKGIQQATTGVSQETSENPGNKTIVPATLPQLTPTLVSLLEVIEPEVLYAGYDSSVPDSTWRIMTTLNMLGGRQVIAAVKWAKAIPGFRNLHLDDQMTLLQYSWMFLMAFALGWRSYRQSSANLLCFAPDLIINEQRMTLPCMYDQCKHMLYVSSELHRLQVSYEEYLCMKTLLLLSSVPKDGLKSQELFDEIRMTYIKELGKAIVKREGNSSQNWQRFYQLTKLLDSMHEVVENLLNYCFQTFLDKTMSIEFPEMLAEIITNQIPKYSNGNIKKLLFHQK

CCCCCCOC(=O)CCCCCCCC(=O)OCCCCCC
inactive: Potency [1] | Potency [2] | Potency [3] | Potency [4] | outcome [5] | outcome [6] | outcome [7] | Potency [8] | outcome [9] | outcome [10] | outcome [11] | Potency [12] | outcome [13] | Potency [14] | Potency [15]

Cc1cc2nc3ccc(=[N+](C)C)cc-3sc2cc1N
active: Potency [16] 7.5 µM | Potency [4] 3.76 µM
inactive: Potency [1] | outcome [6] | Potency [17] | outcome [7] | Potency [8] | outcome [9] | outcome [10] | outcome [11] | Potency [12] | outcome [13] | Potency [18]

C=CC(=O)NCOCC(C)C
inactive: Potency [1] | Potency [16] | Potency [4] | outcome [5] | outcome [6] | Potency [17] | outcome [19] | outcome [7] | Potency [8] | outcome [9] | outcome [10] | outcome [11] | Potency [12] | outcome [13] | Potency [18]

CCCCN(CCCC)C(=S)SSC(=S)N(CCCC)CCCC
inactive: Potency [1] | Potency [16] | outcome [5] | outcome [7] | Potency [8] | outcome [9] | outcome [10] | outcome [11] | Potency [12] | outcome [13] | Potency [18]

CCCc1c(OCCCOc2ccc(OCC(=O)O)cc2)ccc(C(C)=O)c1O
inactive: Potency [1] | outcome [5] | outcome [6] | outcome [19] | outcome [7] | Potency [8] | outcome [9] | outcome [10] | outcome [11] | Potency [12] | outcome [13] | Potency [18] | Potency [14]

CC(C)(O)c1ccccc1CC[C@@H](SCC1(CC(=O)O)CC1)c1cccc(/C=C/c2ccc3ccc(Cl)cc3n2)c1
inactive: Potency [3] | outcome [5] | outcome [6] | outcome [19] | outcome [7] | Potency [8] | outcome [9] | outcome [10] | outcome [11] | Potency [12] | outcome [13] | Potency [18]
active: Potency [16] 13.3 µM

CCCCCCCCCCOS(=O)(=O)O
inactive: Potency [1] | Potency [16] | Potency [3] | outcome [6] | Potency [17] | outcome [19] | outcome [7] | Potency [8] | outcome [9] | outcome [10] | outcome [11] | Potency [12] | outcome [13] | Potency [18]

Cc1ccc(Nc2nccc(N(C)c3ccc4c(C)n(C)nc4c3)n2)cc1S(N)(=O)=O
active: Potency [2] 26.6 µM | Potency [4] 0.75 µM
inactive: Potency [1] | Potency [3] | outcome [5] | outcome [6] | Potency [17] | outcome [7] | Potency [8] | outcome [9] | outcome [10] | outcome [11] | Potency [12] | outcome [13]

COc1cc2c(N3CCN(C(=O)Nc4ccc(OC(C)C)cc4)CC3)ncnc2cc1OCCCN1CCCCC1
inactive: Potency [3] | outcome [5] | outcome [6] | Potency [17] | outcome [19] | outcome [7] | Potency [8] | outcome [9] | outcome [10] | outcome [11] | Potency [12] | outcome [13] | Potency [18] | Potency [14]
active: Potency [16] 5.31 µM | Potency [2] 29.8 µM | Potency [4] 26.6 µM

COC(=O)[C@@H]1CC2=CC(=O)CC[C@]2(C)[C@@]23O[C@@H]2C[C@@]2(C)[C@@H](CC[C@@]24CCC(=O)O4)[C@H]13
inactive: Potency [1] | Potency [2] | Potency [3] | outcome [6] | Potency [17] | outcome [19] | outcome [7] | Potency [8] | outcome [9] | outcome [10] | outcome [11] | outcome [13]

O=C(Nc1ccccc1)Nc1ccccc1
active: Potency [4] 1.73 µM
inactive: Potency [1] | outcome [5] | outcome [6] | Potency [17] | outcome [19] | outcome [7] | Potency [8] | outcome [9] | outcome [10] | outcome [11] | Potency [12] | outcome [13] | Potency [18]

COc1cc2ncnc(Nc3ccc(F)c(Cl)c3)c2cc1OCCCN1CCOCC1
inactive: Potency [1] | Potency [17] | outcome [19] | outcome [7] | Potency [8] | outcome [9] | outcome [10] | outcome [11] | Potency [12] | outcome [13] | Potency [18] | Potency [14]

Nc1ccc(Cl)cc1[N+](=O)[O-]
active: Potency [4] 53.9 µM
inactive: Potency [1] | Potency [3] | outcome [5] | outcome [6] | Potency [17] | outcome [19] | outcome [7] | Potency [8] | outcome [9] | outcome [10] | outcome [11] | Potency [12] | outcome [13] | Potency [18]

Nc1ccc(C(=O)OCCCOC(=O)c2ccc(N)cc2)cc1
inactive: Potency [16] | outcome [5] | outcome [6] | Potency [17] | outcome [19] | outcome [7] | Potency [8] | outcome [9] | outcome [10] | outcome [11] | outcome [13] | Potency [14] | Potency [15]
active: Potency [4] 27.3 µM

CC(C)c1nnc2ccc(-c3ocnc3-c3cc(F)ccc3F)cn12
inactive: Potency [16] | outcome [5] | outcome [6] | Potency [17] | outcome [19] | outcome [7] | Potency [8] | outcome [9] | outcome [10] | outcome [11] | outcome [13] | Potency [18] | Potency [14] | Potency [15]

O=C(CCCN1CCN(c2ccc(F)cc2)CC1)NC1c2ccccc2CSc2ccccc21 (centres undefined)
inactive: Potency [1] | outcome [6] | Potency [17] | outcome [19] | outcome [7] | Potency [8] | outcome [9] | outcome [10] | outcome [11] | Potency [12] | outcome [13] | Potency [18] | Potency [14] | Potency [15]

CC1=C(/C=C/C(C)=C\C=C\C(C)=C\C(=O)O)C(C)(C)CCC1
inactive: Potency [1] | Potency [2] | Potency [3] | outcome [5] | outcome [6] | Potency [17] | outcome [19] | Potency [8] | outcome [9] | outcome [10] | outcome [11] | Potency [12] | outcome [13] | Potency [18]

CC(=O)OCC(=O)[C@@]12OC(C)(C)O[C@@H]1C[C@H]1[C@@H]3C[C@H](F)C4=CC(=O)C=C[C@]4(C)[C@@]3(F)[C@@H](O)C[C@@]12C
inactive: Potency [16] | Potency [2] | Potency [4] | fluorescence, relative to Rose Bengal [5] 0.821% [at 18.6 µM] | fluorescence, % of fluorescein control [6] -0.0438% [at 18.6 µM] | fluorescence, % of triamterene [17] -0.188% [at 18.6 µM] | fluorescence, % of fluorescein [7] -0.0611% [at 18.6 µM] | fluorescence, % of fluorescent control [8] -0.0905% [at 18.6 µM] | activity change [9] -0.0593% [at 18.6 µM] | fluorescence, % of fluorescent control [10] 0.389% [at 18.6 µM] | fluorescence, % of Rose Bengal [11] -0.181% [at 18.6 µM] | fluorescence, % of fluorescent control [12] -0.0666% [at 18.6 µM] | fluorescence, % of fluorescein control [13] -0.0467% [at 18.6 µM] | fluorescence, % of fluorescent control [18] 0.231% [at 18.6 µM]
active: Potency [14] 0.0064 µM

Reference: PubChem BioAssay (Tox21)
